Compound activity as filed in PubChem.
Marburg entry inh: Marburg virus entry inhibition; Marburg virus pseudotyped entry inhibition, cell reporter; Potency, µM (doses to about 37.8 µM), for the others: top-dose activity change, negative = inhibition, most hits filed as inhibitors; hit rate 1.8% among 300,000; AID 540276; calls by dose curve; tested in HEK293 cells; also: potency is read from the fitted curve at half-maximal effect
Lassa entry inh: Lassa virus entry inhibition; AID 540256; hit rate 1.2% among 300,000; Potency, µM (titrated, usually from 37.9 µM), without a hit: at the highest dose activity change, negative = inhibition, most hits filed as inhibitors; Lassa virus pseudotype entry inhibition, cell reporter; calls by dose curve; tested in HEK293 cells; also: potency is read from the fitted curve at half-maximal effect; nearly all actives have a fitted effect of over 50% in size
HCMV antiviral: blocks human cytomegalovirus replication. hit rate 4.5% among 410,000. HFF cells, HCMV-luciferase reporter, 72 h; active compounds read low. activity change, negative = inhibition, % at 57.5 µM; in the data active = activity change below about -60%; inconclusive = no clear call, values can overlap the other calls; inactive = above about -39%
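After 16 h attachment at 37C, HFF cells received test compound and HCMV-luciferase (1 PFU/cell); reporter luminescence read 72 h later, data normalized against buffer-only and known inhibitor Salinomycin.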
FMDV inh: blocks foot and mouth disease virus; Potency, µM (top dose mostly 57.9 µM), inactives show at the highest dose activity change, negative = inhibition, most hits filed as inhibitors; FMDV antiviral cell-based qHTS; hit rate 1.2% among 410,000; AID 1159524; calls by dose curve; tested in HEK293T cells; also: read-out not given here; potency is read from the fitted curve at half-maximal effect; nearly all actives have a fitted effect of over 45% in size
HCV inhibitor: blocks hepatitis C virus | Huh7.5.1 HCVcc-Cre infection, luciferase reporter, 44 h | Potency, µM (highest dose often 41.8 µM), for inactives: top-dose activity change, negative = inhibition, usual class: inhibitors | hit rate 3.4% among 340,000 | AID 651820; active = well fitted inhibition curve with a large enough effect; inconclusive = small, poorly fitted or top-dose-only effect, or another doubt; inactive = no such curve, though single readings can be large or run the other way; also: potency is read from the fitted curve at half-maximal effect
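A cell-based infection assay in which seeded cells (1,000 per well) receive test compound after 4 h, are inoculated with HCVcc-Cre at approximately 0.5 moi, and are incubated 44 h before luminescence detection.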
The depositor's hits bear a star; ? = inconclusive; . = not tested or not shown; ! = not confirmed by another sample; [ ] = dose if it differs, or a comment. Only some compounds are listed: those with a hit (about 7.9% of all), similar ones and a draw of the others. % is scaled to controls: 0 for no effect and ±100 for the full control effect.

SMILES | Marburg entry inh | Lassa entry inh | HCMV antiviral | FMDV inh | HCV inhibitor
Cc1ccc(S(=O)(=O)N(C)c2ccc(C(=O)N3CCc4ccccc4C3)cc2)cc1 | ? | 11µM* | 0 | -12% | ?
O=C1C=CC(=O)C(CNc2ccc(C(=O)OCc3ccccc3)cc2)=C1 | ? | 11µM* | -23 | 0% | 10µM*
CN1/C(=C\C(=O)C[n+]2cccc(Br)c2)C(C)(C)c2ccccc21 | -1% | ? | -83* | ? | -25%
COC(=O)NC(c1ccc(Cl)cc1)C(C(C)=O)C(=O)OC (stereo unspecified) | 13%[14.2 µM] | . | . | . | .
O=C(O)CCc1ccc(S(=O)(=O)Nc2ccc(OCc3ccccc3)cc2)cc1 | ? | -2%[46.1 µM] | 10 | 7% | ?
Cc1cccc(NC(=O)CSc2nc(=O)n(Cc3ccccn3)c3c2CCC3)c1C | . | -18%[46.1 µM] | -23 | 0% | .
O=C(N/N=C/c1ccccc1O)C1(O)c2ccccc2-c2ccccc21 | -25% | -22% | 4 | -24% | ?
CN(C)S(=O)(=O)c1cccc(NC(=S)Nc2cccc3cnccc23)c1 | ? | ? | -72* | ? | -26%
COc1cc2c(cc1OC)-c1c(OC)c(OC)cc3c1C(C2)N(C)CC3 (stereo unspecified) | . | . | 28 | -14% | -32%
COc1ccc2c(c1)[C@H]1[C@H](CO2)[C@H](c2ccccc2)[C@]2(C)C(=O)Nc3cc(Cl)ccc3C(=O)N12 | . | . | . | 0% | ?
COc1ccc2c(c1)CCC/C(C)=C/C(=O)c1ccccc1O2 | . | . | 3 | . | .
CCN(CC)S(=O)(=O)c1ccc2c(c1)N(CC(=O)N1CCN(c3cccc(C(F)(F)F)c3)CC1)C(=O)CO2 | . | -10%[46.1 µM] | -29 | ? | .
CSc1cc(-c2ccncc2)nc(-c2ccc(Cl)cc2)c1 | 4.5µM* | 14% | . | -6% | ?
Cc1cc2cc(CN(Cc3cccs3)S(=O)(=O)c3ccc4c(c3)OCCO4)c(=O)[nH]c2cc1C | 17% | 1% | ? | -1% | 2%
O=C(Cc1ccc(Cl)cc1)NCC(=O)N1CCC2(CC1)NCCc1[nH]cnc12 | . | . | 20 | -24% | .
Cc1cc(=O)n2c(C(=O)Nc3ccc(C(=O)OC(C)C)cc3)c(C(=O)Nc3ccccc3)sc2n1 | ? | 23µM* | -67* | -9% | -29%
O=C(Cc1cccc2ccccc12)N/N=C/c1ccc(Sc2nc3ccccc3s2)o1 | ? | -24% | -31 | -19% | 10µM*
OC(Cc1ccnc2ccccc12)C(Cl)(Cl)Cl (stereo unspecified) | ? | ? | -80* | ? | 11µM*
C=CCN1CC[C@]23c4c5ccc(O)c4O[C@@H]2/C(=N/N=C2\CC[C@@]4(O)C6Cc7ccc(O)c8c7[C@@]4(CCN6CC=C)[C@@H]2O8)CC[C@@]3(O)C1C5 | 4.5µM* | 16µM* | . | . | .
CCN(CC)CCNC(=O)c1cc(-c2ccc(Br)s2)nc2ccccc12 | ? | ? | -94*! | -7% | 13µM*
CCCN1CCc2cc(O)cc3c2C1Cc1ccc(O)c(O)c1-3 (stereo unspecified) | 35µM* | . | . | -5% | .
O=C(C1CCCCN1S(=O)(=O)c1ccccc1)N1CCN(C(c2ccccc2)c2ccccc2)CC1 (stereo unspecified) | ? | -38% | 32 | -19% | 13µM*
Cc1oc(=O)c(NC(=O)c2ccc(Cl)cc2)cc1C(=O)c1ccccc1 | ? | 23µM* | -33 | ? | ?
O=C(CCCc1nc(-c2ccc(Cl)cc2)no1)NC1CCCC1 | ? | ? | -84* | ? | ?
N#Cc1ccc(CN2CCCC3(CCN(S(=O)(=O)c4ccccc4)CC3)C2)cc1 | . | . | . | -26% | .
SMILES | Marburg entry inh | Lassa entry inh | HCMV antiviral | FMDV inh | HCV inhibitor
CCOc1cc(C(=O)N/N=C/C(Br)=C/c2ccccc2)cc(OCC)c1OCC | ? | ? | -76* | -15% | ?
Cc1ccccc1C1=N/C(=C/c2cccs2)C(=O)O1 | . | . | -2 | -17% | 10%
COc1cccc(C(O)c2nc(-c3ccncc3)cs2)c1 (stereo unspecified) | . | . | -76* | ? | .
COc1ccc(OC)c(NC(=O)CN(Cc2ccccc2)S(C)(=O)=O)c1 | . | . | 3 | -4% | -12%
Clc1cccc(-c2cccc3nccn23)c1Cl | . | . | -79* | -27% | .
Cc1ccc(Cn2c(NCCc3ccccc3)nc3c2c(=O)n(C)c(=O)n3C)cc1 | ? | ? | -69* | 16µM* | 4µM*
CNC(=O)c1c(NC(=O)c2nc(SCc3ccc(C)cc3)ncc2Cl)sc2c1CCCC2 | ? | -15%[46.1 µM] | -20 | 24% | .
C=C(C)CN(CC)C(=O)CN1C(=O)NC2(CCCc3ccccc32)C1=O (stereo unspecified) | -9%[46.1 µM] | 14%[46.1 µM] | 1 | 13% | 11%
COCCCNC(=O)c1cccc2c(-c3cccc(C(N)=O)c3)coc12 | . | . | 23 | -10% | .
C=C1C(=O)O[C@@H]2C[C@@H](C)[C@@H]3C=CC(=O)[C@@]3(C)[C@@H](O)[C@H]12 | . | . | -100* | 8.9µM*! | 1.4µM*
Cc1nc(-c2ccc(NC(=O)CC(C)C)cc2)cs1 | -10% | ? | -76* | 18% | -21%
CCOc1ccc(-c2ccc(SC)nn2)cc1 | 1.3µM* | 2.8µM* | 0 | -78% | 5%
CC(C)[C@@H](C(=O)NC1CCN(Cc2ccccc2)CC1)N1C(=O)N2CCc3c([nH]c4ccccc34)[C@@]2(C)C1=O | . | . | -65* | -28% | -52%
CN(C)c1cc[n+](CC(=O)Nc2c(Cl)cc(Cl)cc2Cl)cc1 | 4%[46.1 µM] | 10% | -67* | -9% | -3%
CC1CCN(C(=O)C2CCN(c3ncnc4c3nc3n4CCCCC3)CC2)CC1 | . | . | ? | ? | 1%
CC(=O)c1ccc(Oc2ccc(C(=O)c3ccc(C)c(C)c3)cc2[N+](=O)[O-])cc1 | ? | 1.5µM* | 19 | 0% | 4%
CCC(C)NCC(=O)Nc1cc(S(=O)(=O)N(CC)c2ccccc2)ccc1Cl (stereo unspecified) | 21µM* | ? | ? | 0% | ?
CC1(C)CC(C(=O)N2CCOc3ccc(CN4CCN(Cc5ccccn5)CC4)cc3C2)CCO1 (stereo unspecified) | . | . | . | -9% | .
COc1cc(NC(=O)Cn2c(=O)cc(C)c3c(C)nn(-c4ccc(C)cc4)c32)cc(OC)c1 | . | -20%[46.1 µM] | 9 | 5% | .
CCOc1ccc(C(=O)NNC(=O)CN2C(=O)NC3(CCCC3)C2=O)cc1 | -14% | 4% | -102* | 3% | -2%
COc1cc(O)ccc1C1CC(=O)Nc2c1c(=O)nc(SCc1ccccc1C)n2C (stereo unspecified) | ? | 24%[46.1 µM] | -12 | 0% | .
O=C(OCc1ccccc1)c1cccnc1 | . | . | 2 | . | .
COCCCn1c(=O)/c(=C\c2ccccc2OC(C)C)s/c1=C(/C#N)C(=O)Nc1ccc(C(=O)O)cc1 | -2%[46.1 µM] | -9% | 0 | ? | 3%
Cc1ccc(N2CCN(c3ccc(NCc4nc5ccccc5n4C)cc3)CC2)cc1 | 20% | -2% | 19 | 13% | ?
